In PubChem BioAssay (Tox21):
Inconclusive results are not listed. Unmarked numbers belong to inactive results. Active and inactive are the calls of the source. Calls come from the whole dose curve; as a rule, active = well fitted cell-killing curve with a large enough effect in the repeat runs; inconclusive = weak or mixed curves, or effect the other way; inactive = flat fitted curve, though single readings scatter.

experiment: Caspase-3/7 induction in HepG2 cells by small molecules, qHTS cell viability counter screen (AID 1346981); details: CellTiter-Fluor fluorescence, 17 h; series mostly up to 92.4 µM; activity change, negative = cytotoxicity: at the top concentration; note: nearly all actives have a fitted effect of over 30% in size
Source text: U.S. Tox21 Program National Center for Advancing Translational Sciences [NCATS] NIH Chemical Genomics Center [NCGC] U.S. Environmental Protection Agency [EPA] National Institutes of Environmental Health Sciences [NIEHS] National Toxicology Program [NTP] U.S. Food and Drug Administration [FDA] Tox21 Assay Overview: Apoptosis is a process of programmed cell death and plays a central role in the development of multicellular organisms. It is a highly regulated process and induces cell death by activating caspases, which are the members of cysteine aspartic acid-specific protease (caspase) family. Caspases involved in apoptosis are classified by their mechanism of action as initiator caspases (caspase-2, -8, -9 and -10) and executioner caspases (caspase-3, -6, and -7). Inhibition of apoptosis results in number of cancers, autoimmune diseases, inflammatory diseases and viral infection. To identify small molecule compounds that induce apoptosis, a homogeneous, luminescent Caspase-Glo 3/7 assay was used. Wild type HepG2 cells were used to screen Tox21 libraries for identifying caspase-3/7 activity inducers. Also cytotoxicity of the compounds was tested in parallel by measuring the cell viability using CellTiter-Fluor assay system in the same wells.
Tox21 Assay Protocol Summary: HepG2 cells were dispensed at 2,000 per well in 5uL of culture medium into white solid bottom 1536-well plates (Corning Life Sciences, Corning, NY) using a Multidrop Combi (Thermo Scientific, Waltham, MA) dispenser. The assay plates were incubated at 37 C and 5% CO2 for 5hr, and then 23nL of compounds dissolved in DMSO and positive control were transferred using a Pintool station ([…], San Diego, CA). The assay plates were incubated at 37C and 5% CO2 for 17hr. For cytotoxicity read, after 16hr incubation at 37C, 1uL CellTiter-Fluor reagent (Promega Corporation, Madison, WI) was added to each well of the assay plates using Flying Reagent Dispenser (FRD, Aurora Discovery, San Diego, CA). After 1hr incubation at 37C and 5% CO2, the fluorescence signal was quantified using a ViewLux plate reader (PerkinElmer, Shelton, CT).
% is set by controls: 0 for no effect and ±100 for the full control effect; potency is the fitted concentration of half-maximal effect.

Row | Compound | activity change, negative = cytotoxicity | Potency
1 | CCCCCCOc1ccccc1C(N)=O | -1.8% [at 42.5 µM] | –
2 | Cc1cc(C(C)(C)C)c(O)c(C)c1CC1=NCCN1 | 2.47% [at 42.5 µM] | –
3 | CC/C=C\CC1=C(C)CCC1=O | 1.26% | –
4 | Cc1ccc(C=O)cc1C | 7.13% | –
5 | CC(C)(C)c1nnc(NS(=O)(=O)c2ccc(N)cc2)s1 | 7.57% [at 42.5 µM] | –
6 | O=C(c1ccc(O)cc1)c1ccc(O)c(O)c1O | – | 54.7 µM (active)
7 | Cc1ccccc1OCC(O)CO (stereo not given) | -0.115% [at 42.5 µM] | –
8 | CCCCC(CC)COCCO (stereo not given) | 3.58% | –
9 | NNc1nnc(NN)c2ccccc12 | 13.9% [at 42.5 µM] | –
10 | CCCOC(OCCC)OCCC | -4.87% | –
11 | O=C(OCC1(COC(=O)c2cccnc2)CCCC(COC(=O)c2cccnc2)(COC(=O)c2cccnc2)C1O)c1cccnc1 | -0.121% [at 42.5 µM] | –
12 | CCCCCCCCCCl | 2.93% | –
13 | CC(S)C(=O)NCC(=O)O (stereo not given) | 1.68% [at 42.5 µM] | –
14 | Nc1ccc(S(=O)(=O)Nc2ccc(Cl)nn2)cc1 | -0.654% [at 42.5 µM] | –
15 | O=C(O)c1cc(Br)c(O)c(Br)c1 | -4.12% | –
16 | O=C(OCC(COC(=O)c1cccnc1)(COC(=O)c1cccnc1)COC(=O)c1cccnc1)c1cccnc1 | 0.993% [at 42.5 µM] | –
17 | C=C(C)C(=O)OCCOP(=O)(O)OCCOC(=O)C(=C)C | 7.64% | –
18 | CC(=O)Nc1ccc(S(=O)(=O)Cl)cc1 | 9.91% | –
19 | C[Si](C)(C)C | 0.525% | –
20 | O=C1c2ccccc2C(=O)N1CCl | 8.83% | –

Row | Compound | activity change, negative = cytotoxicity | Potency
21 | CCCCCCCCC(=O)Cl | 5.35% | –
22 | CC(=O)c1ccc2c(c1)Cc1ccccc1-2 | 2.32% | –
23 | Cc1[nH]cnc1-c1ccc(Cl)cc1 | 2.82% [at 42.5 µM] | –
24 | O=C1c2ccccc2C(=O)c2cc(S(=O)(=O)O)ccc21 | -0.384% | –
25 | Cc1cccc(C)c1OCC(C)N (stereo not given) | 2.24% [at 42.5 µM] | –
26 | N[C@@H](COP(=O)(O)O)C(=O)O | 5.73% [at 19 µM] | –
27 | Cc1c(I)c(=O)n(-c2ccccc2)n1C | 9.31% [at 42.5 µM] | –
28 | O=S(=O)(O)c1ccc2cc(O)c(S(=O)(=O)O)cc2c1 | 0.403% | –
29 | CCCCCCCCCC(C)=O | -2.56% | –
30 | O=P(O)(O)OP(=O)(O)O | 2.02% | –
31 | CCCCCCCCOS(=O)(=O)O | 4.54% | –
32 | OCCC(F)(F)C(F)(F)C(F)(F)C(F)(F)C(F)(F)C(F)(F)C(F)(F)C(F)(F)F | 0.148% | –
33 | O=C(O)CCSSCCC(=O)O | 6.8% | –
34 | CCn1ccc(NS(=O)(=O)c2ccc(N)cc2)nc1=O | 0.91% [at 42.5 µM] | –
35 | C=C(C)C(=O)OCC(C)(C)COC(=O)C(=C)C | 0.738% | –
36 | O=C(CS(=O)Cc1ccco1)NC/C=C\COc1cc(CN2CCCCC2)ccn1 (stereo not given) | -1.18% [at 42.5 µM] | –
37 | C[Si](C)=O | 6.01% [at 8.39 µM] | –
38 | C=CC(OCC)OCC | 5.66% | –
39 | CCC(C=O)CC | 0.867% | –
40 | CN1C(C)(C)CCCC1(C)C | 6.93% [at 42.5 µM] | –
